# Source: ChEMBL document CHEMBL3988442, “University of Dundee, Small-Polar-MMV Screening Library” (2021)
# The whole screen tested about 48,000 compounds, of which about 13,000 (27%) showed an effect of 50% or more. The list shows a part of the results.
# Tested on: Wolbachia pipientis
# Assay: Anti-Wolbachia Cell-Based Screen
# Type: functional
# Parameters: scale not given: in the data most compounds retested in dose-response had high values
# Details: 5 µM
row,SMILES,Percent Effect [%]
1,CCOC(=O)[C@@H]1[C@@H](c2ccccc2)CN2CCN(S(C)(=O)=O)C[C@H]12,100.2
2,Cc1nc(C2CCN(C(C)C)CC2)sc1Br,83.07
3,Cc1cc(O)nc(C2CCCNC2)n1.Cl (stereo not drawn),166.7
4,CCOC[C@@H]1CC[C@H]2[C@H](CCN2Cc2c(C)noc2C)O1.O=C(O)C(F)(F)F,3.079
5,C/C(=C\c1ccco1)CN(C)C(C)Cc1ccccn1 (stereo not drawn),-10.17
6,CO[C@@H]1CCN(Cc2cccs2)[C@@H]2CN(Cc3ccncc3)C[C@@H]21.O=C(O)C(F)(F)F.O=C(O)C(F)(F)F.O=C(O)C(F)(F)F,96.91
7,Cc1cccc(CN2CC[C@@H]3[C@@H]2CCN3C(=O)c2cnoc2C)n1,-2.884
8,COc1ccc(Cl)cc1CC(=O)N1CCN(CC(C)O)CC1 (stereo not drawn),112.2
9,COCc1cn(C[C@H]2CC3CCN2C[C@@H]3C(=O)Nc2ccccc2)nn1 (stereo partly drawn),-0.5907
10,COCC(=O)N1CC[C@H]2[C@H]1CCN2CC(C)C,-1.269
11,Cc1noc(C)c1CN1C[C@@H]2C[C@H](C(=O)NCC3CC3)N(C)[C@@H]2C1.O=C(O)C(F)(F)F.O=C(O)C(F)(F)F,97.39
12,Clc1cc(N2CCN3CCCCC3C2)nc2[nH]ccc12 (stereo not drawn),91.81
13,O=C(O)C(F)(F)F.O=C1[C@H]2CN(Cc3ccco3)C[C@H]2CN1c1cncnc1,5.677
14,OC[C@@H]1[C@H]2CN(c3ccccn3)CCN2C[C@H]1c1ccccc1,110.4
15,COCCNC(=O)[C@@]12CCO[C@@H]1CCN(Cc1c(C)noc1C)C2.O=C(O)C(F)(F)F,-6.3
16,CN(C)C(=O)[C@H]1CC[C@@H]2[C@@H](CCN2Cc2ccccn2)O1.O=C(O)C(F)(F)F.O=C(O)C(F)(F)F,1.437
17,O=C(Nc1ccc(Cn2cccn2)cc1)N1CCC2(CC1)OCCO2,-11.32
18,O=C(O)C(F)(F)F.c1cnc(N2CCOCC3(CN(Cc4ccsc4)CCO3)C2)nc1 (stereo not drawn),-6.179
19,Cc1nocc1C(=O)N1CCOC2(COCCN(C(C)C)C2)C1.O=C(O)C(F)(F)F (stereo not drawn),91.68
20,CC[C@H](N)Cn1nc(-c2cccs2)oc1=O.Cl,-4.464
21,Cc1cnc(NCCc2c[nH]cn2)nc1-c1ccnn1C,-2.604
22,CN(C)C(=O)C1CCC2(CCNCC2)C1.O=C(O)C(F)(F)F (stereo not drawn),-33.97
23,Cc1ccc(CN2CC3(CCN(C(=O)c4cccnc4)C3)C2)o1.O=C(O)C(F)(F)F.O=C(O)C(F)(F)F,90.74
24,Fc1cccc(O[C@@H]2C[C@H]3CN(Cc4ccncc4)CCN3C2)c1.O=C(O)C(F)(F)F.O=C(O)C(F)(F)F.O=C(O)C(F)(F)F,-7.787
25,Cc1ccc(CN2CCO[C@@H]3[C@@H](OCc4cccnc4)CC[C@@H]32)o1,103.6
26,CC(C)Oc1ccc(C(O)CNCc2ccccc2C(F)(F)F)cc1 (stereo not drawn),-32.82
27,CN1C(=O)C2(CCN(Cc3cccnc3)CC2)c2cccc(F)c21.Cl,9.194

row,SMILES,Percent Effect [%]
1,CNC(=O)CN1C(=O)CCC12CCCN(Cc1ccccn1)C2 (stereo not drawn),-6.812
2,Cc1ccc(C(=O)N2C[C@H]3CN(Cc4csc(C)n4)C[C@H]3C2)cn1,93.97
3,CS(=O)(=O)N1CCC2(CCCN(Cc3ccccn3)C2)C1.O=C(O)C(F)(F)F.O=C(O)C(F)(F)F (stereo not drawn),-1.492
4,Cc1cc(C)c(CNc2ncnc3ccsc23)c(=O)[nH]1,1.6
5,O=C(O)C(F)(F)F.c1cnc(NC[C@@H]2CCC[C@@H]3CN(Cc4cc[nH]n4)C[C@@H]32)nc1,-8.539
6,CCCN1CC2(CCN(c3ncc(F)cn3)CC2)CC1C(=O)O (stereo not drawn),2.005
7,Cc1ccc(CN2CC[C@H]3[C@H]2CC(=O)N3c2cccnc2)o1.O=C(O)C(F)(F)F.O=C(O)C(F)(F)F,1.465
8,O=C(O)C(F)(F)F.O=C(O)C(F)(F)F.O=C(O)C(F)(F)F.c1cc(CN2CCCC23CCCN(Cc2ccoc2)C3)ccn1 (stereo not drawn),6.786
9,CC1CCN(CC(=O)N(Cc2ccccc2)Cc2nccs2)C1=O (stereo not drawn),108.7
10,CNC(=O)[C@H]1C[C@@H]2CN(C(=O)c3ccc(C)nc3)C[C@@H]2N1C,-27.99
11,COc1cc(CNC(C)Cn2cccn2)cc(OC)c1 (stereo not drawn),102.9
12,Cc1nccc([C@@H]2C[C@@H]3CCN(Cc4cccs4)C[C@H]3O2)n1,0.9996
13,Cc1c(C2SCC(=O)Nc3c2cnn3C(C)(C)C)cnn1C (stereo not drawn),122.6
14,CC(C)NC(=O)[C@H]1C[C@@H]2[C@@H](C1)OCCN2Cc1ccccn1.O=C(O)C(F)(F)F.O=C(O)C(F)(F)F,2.364
15,O=C1NC[C@H]2CN(Cc3ccnc4ccccc34)CCN12,12.9
16,CN(C)CCN1CCCC12CCCN(C(=O)c1cccnc1)C2.O=C(O)C(F)(F)F.O=C(O)C(F)(F)F (stereo not drawn),118
17,CCCNC1(c2ccc(Cl)cc2)CCOCC1,-6.475
18,Cc1ccc(N2CC[C@@H]3CN(Cc4cc[nH]n4)C[C@@H]3C2)nn1.O=C(O)C(F)(F)F,-9.951
19,CN(Cc1cc(C2CC2)on1)C(=O)CN1CC(c2ccccc2)CC1=O (stereo not drawn),-9.848
20,CC(C)(C)CC(=O)N1C[C@@H]2C[C@H]1CN2.Cl,-16.89
21,COCCN1CCC2(COCc3c(C)nc(N(C)C)nc32)C1 (stereo not drawn),5.948
22,CC[C@H]1CN2CC[C@H]1C[C@@H]2CNC(=O)c1ccco1,-12.57
23,Cc1cc(NCCc2c[nH]cn2)nc(-c2cccnc2)n1,99.48
24,O=C(NCC1CC1)[C@@H]1C[C@@H]2OCCN[C@@H]2C1.O=C(O)C(F)(F)F,8.68
25,Cc1noc(C)c1CN1C[C@H](OCC2CC2)[C@H]2OCCC[C@H]21.O=C(O)C(F)(F)F,2.314
26,O=C(O)C(F)(F)F.O=S(=O)(C1CC1)N1CCOC2(CCCN(Cc3ccccn3)C2)C1 (stereo not drawn),85.16
